The values below come from ChEMBL document CHEMBL1961873, “Compounds: GSK PKIS; Assays: Nanosyn kinase panel” (2012).

One may read the inhibition as the relative decrease from the control value, in per cent.

Each structure is given as a SMILES string.

Assay [1] has as its target Serine/threonine-protein kinase pim-2 (Homo sapiens) (UniProt Q9P1W9). The note with it: at 1 µM.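 Also: each value is a mean of the inhibition measurements against the kinase.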
Assay [2] has as its target Serine/threonine-protein kinase pim-3 (Homo sapiens) (UniProt Q86V86). To be noted: at 0.1 µM.
For assay [3] the target is unchanged. To be noted: at 1 µM.
Assay [4] concerns the target T1, MAP kinase-activated protein kinase 5 (Homo sapiens) (UniProt Q8IW41).
T1 sequence (whole entry): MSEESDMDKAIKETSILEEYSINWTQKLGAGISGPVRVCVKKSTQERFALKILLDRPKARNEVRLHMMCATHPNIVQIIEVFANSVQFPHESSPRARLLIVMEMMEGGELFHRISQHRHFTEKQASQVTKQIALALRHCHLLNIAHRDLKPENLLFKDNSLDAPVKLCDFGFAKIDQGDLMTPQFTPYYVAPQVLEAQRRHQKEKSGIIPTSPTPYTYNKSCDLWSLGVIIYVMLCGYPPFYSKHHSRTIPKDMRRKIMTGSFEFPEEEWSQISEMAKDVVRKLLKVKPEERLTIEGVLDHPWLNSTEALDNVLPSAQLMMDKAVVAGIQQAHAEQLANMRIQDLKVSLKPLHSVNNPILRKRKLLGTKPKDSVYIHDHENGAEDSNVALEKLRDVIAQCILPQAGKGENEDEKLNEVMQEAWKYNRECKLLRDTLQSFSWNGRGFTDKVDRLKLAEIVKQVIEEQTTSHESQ
To be noted: at 0.1 µM.

Assay [5] addresses T1, MAP kinase-activated protein kinase 5 (Homo sapiens). The note with it: at 1 µM.
For assay [6], the target named is Serine/threonine-protein kinase SIK1 (Homo sapiens) (UniProt P57059). The note with it: at 0.1 µM.
Chain of Serine/threonine-protein kinase SIK1 (Homo sapiens) (P57059 whole entry): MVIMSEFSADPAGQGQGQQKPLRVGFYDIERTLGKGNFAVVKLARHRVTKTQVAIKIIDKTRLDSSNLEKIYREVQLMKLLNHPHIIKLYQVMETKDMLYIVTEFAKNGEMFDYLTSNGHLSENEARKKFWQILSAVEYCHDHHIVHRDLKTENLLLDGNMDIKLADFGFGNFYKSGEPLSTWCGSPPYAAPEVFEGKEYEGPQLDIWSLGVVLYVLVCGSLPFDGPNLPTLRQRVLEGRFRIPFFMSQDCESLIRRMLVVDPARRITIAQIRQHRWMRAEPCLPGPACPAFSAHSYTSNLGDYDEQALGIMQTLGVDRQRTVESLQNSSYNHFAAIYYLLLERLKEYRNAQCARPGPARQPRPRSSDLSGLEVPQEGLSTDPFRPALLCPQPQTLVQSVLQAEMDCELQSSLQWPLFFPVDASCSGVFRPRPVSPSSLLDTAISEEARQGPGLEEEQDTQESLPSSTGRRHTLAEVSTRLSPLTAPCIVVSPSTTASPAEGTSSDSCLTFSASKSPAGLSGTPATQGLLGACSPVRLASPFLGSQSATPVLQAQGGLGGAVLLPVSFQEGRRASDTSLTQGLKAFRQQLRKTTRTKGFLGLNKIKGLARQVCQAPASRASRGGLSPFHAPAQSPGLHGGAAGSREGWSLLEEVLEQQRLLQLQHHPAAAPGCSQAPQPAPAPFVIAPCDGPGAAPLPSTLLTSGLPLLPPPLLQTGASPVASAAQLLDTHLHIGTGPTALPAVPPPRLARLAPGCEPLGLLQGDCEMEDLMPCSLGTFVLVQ
The target is the same in assay [7]. The note with it: at 1 µM.
Assay [8] addresses Serine/threonine-protein kinase SIK2 (Homo sapiens) (UniProt Q9H0K1). To be noted: at 0.1 µM.
Assay [9] shares this target. The note with it: at 1 µM.
Assay [10] concerns the target T2, Serine/threonine-protein kinase TBK1 (Homo sapiens) (UniProt Q9UHD2).
T2 sequence (whole entry): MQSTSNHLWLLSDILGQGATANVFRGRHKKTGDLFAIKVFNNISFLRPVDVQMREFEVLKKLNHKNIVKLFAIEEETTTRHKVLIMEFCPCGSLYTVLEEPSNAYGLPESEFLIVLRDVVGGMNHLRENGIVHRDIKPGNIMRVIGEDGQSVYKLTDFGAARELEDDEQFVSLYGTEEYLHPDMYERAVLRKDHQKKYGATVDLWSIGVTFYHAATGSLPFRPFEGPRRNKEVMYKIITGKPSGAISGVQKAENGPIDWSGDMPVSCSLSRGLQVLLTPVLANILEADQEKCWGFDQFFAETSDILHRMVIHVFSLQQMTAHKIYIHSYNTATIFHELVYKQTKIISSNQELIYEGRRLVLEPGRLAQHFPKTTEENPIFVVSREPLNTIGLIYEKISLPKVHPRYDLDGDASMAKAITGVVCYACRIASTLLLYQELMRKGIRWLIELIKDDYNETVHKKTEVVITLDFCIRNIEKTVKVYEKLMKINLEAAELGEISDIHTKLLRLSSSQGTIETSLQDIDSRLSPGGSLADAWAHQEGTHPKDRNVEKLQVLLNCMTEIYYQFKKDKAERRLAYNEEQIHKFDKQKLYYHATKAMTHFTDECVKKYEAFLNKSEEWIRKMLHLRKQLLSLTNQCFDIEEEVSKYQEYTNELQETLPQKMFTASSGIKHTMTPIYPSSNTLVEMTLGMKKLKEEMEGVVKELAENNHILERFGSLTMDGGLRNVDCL
The note with it: at 0.1 µM.

The target of assay [11] is T2, Serine/threonine-protein kinase TBK1 (Homo sapiens). The note with it: at 1 µM.
Assay [12] has as its target T3, Testis-specific serine/threonine-protein kinase 1 (Homo sapiens) (UniProt Q9BXA7).
T3 sequence (whole entry): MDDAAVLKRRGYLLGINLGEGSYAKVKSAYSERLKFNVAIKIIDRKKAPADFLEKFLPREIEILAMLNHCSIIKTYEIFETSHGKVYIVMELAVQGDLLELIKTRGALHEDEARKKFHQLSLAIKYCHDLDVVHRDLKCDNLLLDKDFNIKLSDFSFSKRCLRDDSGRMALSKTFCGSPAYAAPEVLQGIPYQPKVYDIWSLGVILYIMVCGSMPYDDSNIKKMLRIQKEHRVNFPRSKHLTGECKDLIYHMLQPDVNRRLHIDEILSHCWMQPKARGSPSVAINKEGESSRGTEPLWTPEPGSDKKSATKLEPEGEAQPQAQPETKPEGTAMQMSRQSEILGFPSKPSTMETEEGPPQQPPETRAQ
The note with it: at 0.1 µM.

Assay [13] has as its target T3, Testis-specific serine/threonine-protein kinase 1 (Homo sapiens). To be noted: at 1 µM.
For assay [14], the target named is T4, Testis-specific serine/threonine-protein kinase 2 (Homo sapiens) (UniProt Q96PF2).
T4 sequence (whole entry): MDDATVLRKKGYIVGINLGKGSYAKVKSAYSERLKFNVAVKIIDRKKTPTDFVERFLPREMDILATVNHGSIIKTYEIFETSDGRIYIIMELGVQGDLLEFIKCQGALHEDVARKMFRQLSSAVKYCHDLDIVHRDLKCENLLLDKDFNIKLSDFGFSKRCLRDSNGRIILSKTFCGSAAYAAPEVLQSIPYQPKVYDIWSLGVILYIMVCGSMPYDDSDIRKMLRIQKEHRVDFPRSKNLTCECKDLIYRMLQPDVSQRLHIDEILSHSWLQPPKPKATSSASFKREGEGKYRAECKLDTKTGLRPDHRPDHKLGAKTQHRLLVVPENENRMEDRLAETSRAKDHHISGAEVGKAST
To be noted: at 0.1 µM.

Assay [15] concerns the target T4, Testis-specific serine/threonine-protein kinase 2 (Homo sapiens). The note with it: at 1 µM.
Assay [16] addresses Casein kinase I isoform alpha (Homo sapiens) (UniProt P48729). To be noted: at 0.1 µM.
Assay [17] shares this target. To be noted: at 1 µM.
For assay [18], the target named is Casein kinase I isoform gamma-1 (Homo sapiens) (UniProt Q9HCP0). To be noted: at 0.1 µM.
Chain of Casein kinase I isoform gamma-1 (Homo sapiens) (Q9HCP0 whole entry, looked up, canonical isoform): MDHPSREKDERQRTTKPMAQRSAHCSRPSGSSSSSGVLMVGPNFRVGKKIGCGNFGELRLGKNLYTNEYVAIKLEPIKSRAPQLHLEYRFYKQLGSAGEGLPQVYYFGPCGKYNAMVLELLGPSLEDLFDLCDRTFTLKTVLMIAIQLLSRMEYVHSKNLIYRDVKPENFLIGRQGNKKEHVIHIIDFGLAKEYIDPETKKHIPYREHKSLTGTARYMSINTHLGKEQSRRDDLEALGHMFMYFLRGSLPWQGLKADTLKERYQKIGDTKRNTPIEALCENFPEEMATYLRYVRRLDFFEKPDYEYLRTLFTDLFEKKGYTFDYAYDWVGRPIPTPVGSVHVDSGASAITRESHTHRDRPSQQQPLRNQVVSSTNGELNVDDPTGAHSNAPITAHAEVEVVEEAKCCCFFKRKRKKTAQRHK
For assay [19] the target is unchanged. To be noted: at 1 µM.
The target of assay [20] is Casein kinase I isoform gamma-2 (Homo sapiens) (UniProt P78368). The note with it: at 0.1 µM.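 Also: values are mean inhibition figures reported as part of the GSK PKIS dataset.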
Chain of Casein kinase I isoform gamma-2 (Homo sapiens) (P78368 whole entry, looked up, canonical isoform): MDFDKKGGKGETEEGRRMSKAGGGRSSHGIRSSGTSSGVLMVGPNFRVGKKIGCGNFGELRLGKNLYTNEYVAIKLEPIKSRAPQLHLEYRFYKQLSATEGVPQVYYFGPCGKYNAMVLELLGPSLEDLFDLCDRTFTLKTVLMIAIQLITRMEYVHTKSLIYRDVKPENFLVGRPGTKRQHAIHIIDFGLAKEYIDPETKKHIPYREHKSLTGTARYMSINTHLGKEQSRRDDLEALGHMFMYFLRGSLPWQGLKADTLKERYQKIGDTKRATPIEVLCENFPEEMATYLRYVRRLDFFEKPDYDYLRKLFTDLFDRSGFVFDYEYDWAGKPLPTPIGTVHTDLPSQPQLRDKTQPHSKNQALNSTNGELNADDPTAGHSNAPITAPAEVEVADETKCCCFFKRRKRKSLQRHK

Chain of Casein kinase I isoform alpha (Homo sapiens) (P48729 2-337 limits assumed): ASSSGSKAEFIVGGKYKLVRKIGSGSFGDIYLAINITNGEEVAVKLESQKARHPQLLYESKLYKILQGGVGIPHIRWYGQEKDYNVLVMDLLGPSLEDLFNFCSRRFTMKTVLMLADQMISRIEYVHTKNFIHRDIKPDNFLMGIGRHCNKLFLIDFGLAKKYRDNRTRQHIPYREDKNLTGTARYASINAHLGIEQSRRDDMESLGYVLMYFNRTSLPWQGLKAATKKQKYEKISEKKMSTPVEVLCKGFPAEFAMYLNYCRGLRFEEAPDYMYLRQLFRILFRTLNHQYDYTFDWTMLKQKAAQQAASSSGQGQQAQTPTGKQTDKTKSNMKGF
Chain of Serine/threonine-protein kinase SIK2 (Homo sapiens) (Q9H0K1 whole entry, looked up): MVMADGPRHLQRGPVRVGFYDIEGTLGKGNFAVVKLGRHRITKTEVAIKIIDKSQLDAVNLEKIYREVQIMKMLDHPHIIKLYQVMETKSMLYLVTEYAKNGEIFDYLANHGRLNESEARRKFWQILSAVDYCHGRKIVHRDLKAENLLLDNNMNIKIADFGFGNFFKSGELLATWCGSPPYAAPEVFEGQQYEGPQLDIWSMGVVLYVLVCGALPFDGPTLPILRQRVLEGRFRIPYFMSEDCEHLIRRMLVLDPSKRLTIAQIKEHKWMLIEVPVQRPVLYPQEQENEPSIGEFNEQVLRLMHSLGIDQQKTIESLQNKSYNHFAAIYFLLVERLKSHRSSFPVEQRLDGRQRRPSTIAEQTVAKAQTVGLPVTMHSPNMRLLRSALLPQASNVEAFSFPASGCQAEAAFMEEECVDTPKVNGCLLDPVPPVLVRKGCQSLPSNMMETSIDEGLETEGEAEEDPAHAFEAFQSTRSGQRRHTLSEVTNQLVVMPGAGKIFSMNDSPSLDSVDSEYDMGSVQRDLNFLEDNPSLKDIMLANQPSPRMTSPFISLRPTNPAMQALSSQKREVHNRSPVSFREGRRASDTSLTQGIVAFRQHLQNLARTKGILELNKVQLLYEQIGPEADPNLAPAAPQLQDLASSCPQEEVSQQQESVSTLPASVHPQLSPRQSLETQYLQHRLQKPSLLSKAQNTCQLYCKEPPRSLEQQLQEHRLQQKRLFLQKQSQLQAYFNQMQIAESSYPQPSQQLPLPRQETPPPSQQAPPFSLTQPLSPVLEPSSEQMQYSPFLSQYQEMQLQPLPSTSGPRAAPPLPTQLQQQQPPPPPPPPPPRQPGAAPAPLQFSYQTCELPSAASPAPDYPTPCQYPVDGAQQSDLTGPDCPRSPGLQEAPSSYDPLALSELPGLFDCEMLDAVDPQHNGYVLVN
Chain of Serine/threonine-protein kinase pim-2 (Homo sapiens) (Q9P1W9 whole entry, looked up): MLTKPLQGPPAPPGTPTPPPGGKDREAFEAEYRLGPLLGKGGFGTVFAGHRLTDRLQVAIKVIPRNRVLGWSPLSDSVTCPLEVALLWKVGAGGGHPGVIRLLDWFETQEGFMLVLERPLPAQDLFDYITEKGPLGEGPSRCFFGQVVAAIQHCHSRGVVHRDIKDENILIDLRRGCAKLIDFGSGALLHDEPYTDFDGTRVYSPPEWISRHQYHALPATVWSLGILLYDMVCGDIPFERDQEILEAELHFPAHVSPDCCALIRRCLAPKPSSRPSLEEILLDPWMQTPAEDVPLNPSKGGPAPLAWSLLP

As for `Fc1ccc(-c2cc(-c3c[nH]nc3-c3ccccn3)ccn2)cc1`, the inhibition in [1] was -1.45%; in assay [2], -0.42%; in assay [3], 1.85%; in [4] it was 2.19%; in [5], 4.27%; in assay [6] it was 3.49%. The inhibition in [7] is 8.52%; in assay [8], 7.67%; in [9], 8%; in [10], 0.43%; in assay [11], 3.03%; in [12], 6.33%. The inhibition in assay [13] was 9.18%; in assay [14], 4.38%; in assay [15] it was 6.99%; in assay [16], 3.27%; in [17] it was 5.16%; in assay [18], 4.51%. For the same molecule, the values for the inhibition in [19] and in [20] were 7.09% and 4.03%, respectively.

Turning to `COc1ccc(-c2cc(-c3c[nH]nc3-c3ccccn3)ccn2)cc1`, the inhibition in [1] was determined as 1.29%; in assay [2], 0.79%; in [3], 1.9%; in [4], 2.14%; in assay [5], 4.32%; in [6] it was 11.2%. For the same molecule, the inhibition in assay [7] is 7.23%; in assay [8], 3.82%; in [9], 11.3%; in assay [10], 4.48%; in assay [11], 6.38%; in assay [12], 3.33%. Besides, the inhibition in assay [13] came out at 5.54%; in assay [14] it was 2.38%; in assay [15] it was 3.88%; in assay [16] it was 3.31%; in assay [17], 11.5%; in [18], 4.71%. Moreover, the inhibition in assay [19] is 5.78%; in [20], 3.51%.

With `COc1cc2c(cc1Nc1nc(Nc3ccsc3C(N)=O)c3cc[nH]c3n1)N(C(=O)CN(C)C)CCC2(C)C`, the inhibition is 11.9% in assay [1]; 18.4% in assay [2]; 68.1% in assay [3]; 1.65% in assay [4]; 3.7% in assay [5]; 2.02% in assay [6]. In addition, the inhibition in [7] turned out to be 7.92%; in assay [8] it was 7.71%; in assay [9], 7.78%; in assay [10], 11.3%; in [11], 50.7%; in [12] it was 94.6%. Further, the inhibition in [13] is 96.3%; in assay [14], 87.4%; in assay [15], 94.6%; in assay [16] it was 4.27%; in [17], 14.9%; in assay [18], 6.43%. In addition, the inhibition in [19] turned out to be 21.1%; in assay [20] it was 3.76%.

As for `CCn1c(-c2nonc2N)nc2c(C#CC(C)(C)O)ncc(OC3CCNCC3)c21`, the inhibition in assay [1] turned out to be 11.7%; in assay [2], 2.64%; in assay [3], 23.8%; in assay [4], 0.79%; in assay [5] it was 1.22%; in assay [6] it was 3.53%. Besides, the inhibition worked out at 10.6% in assay [7]; 3.69% in assay [8]; 14.8% in assay [9]; 12.2% in assay [10]; 45.9% in assay [11]; 20.7% in [12]. In addition, the inhibition in [13] was determined as 71.4%; in assay [14], 0.88%; in [15], 2.99%; in [16] it was 2.3%; in [17], 8.85%; in assay [18], 2.94%. Moreover, the figures for the inhibition in [19] and in assay [20] were 4.65% and 2.46%, respectively.

On to `COc1cc(N2CCN(C(C)C)CC2)ccc1Nc1nc(Nc2ccc(F)cc2C(N)=O)c2cc[nH]c2n1`, for which the inhibition in assay [1] worked out at 1.98%; in assay [2], 1.69%; in assay [3], 19.9%; in assay [4], 1.95%; in assay [5], 16%; in assay [6], 7.46%. Further, the inhibition in assay [7] amounted to 14.3%; in assay [8], 3.18%; in assay [9] it was 8.56%; in [10], 3.02%; in assay [11], 6.76%; in [12], 82.8%. The inhibition in [13] worked out at 95.4%; in assay [14] it was 58.6%; in assay [15] it was 90.8%; in assay [16] it was 12.4%; in assay [17], 58.3%; in assay [18], 9.86%. The inhibition in assay [19] was 42.2%; in assay [20] it was 7.97%.
